Assay results as given in PubChem BioAssay AID2642 (Johns Hopkins Ion Channel Center, 2010).
In all, about 310,000 compounds went through this assay and about 3,900 (1.3%) were called active. This is one part of a sample in which actives are shown more often than they occur.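 The calls were made as follows: active = compounds whose thallium flux B-score, printed positive for inhibition, exceeds three library SD while starting fluorescence stays within three; inactive = the rest.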

What follows are compounds tested against Potassium voltage-gated channel subfamily KQT member 1 (Homo sapiens) (UniProt P51787) (assay: inhibitors of human KCNQ1 channel, primary screen, cell-based, thallium flux, high-throughput (AID 2642;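 also: channel opened by potassium depolarization with thallium stimulus after 20 min compound exposure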)). Details: CHO-K1 KCNQ1, FluxOR thallium flux fluorescence, at 10 µM; stronger effect = higher value.
Sequence of Potassium voltage-gated channel subfamily KQT member 1 (Homo sapiens) (P51787 whole entry, looked up): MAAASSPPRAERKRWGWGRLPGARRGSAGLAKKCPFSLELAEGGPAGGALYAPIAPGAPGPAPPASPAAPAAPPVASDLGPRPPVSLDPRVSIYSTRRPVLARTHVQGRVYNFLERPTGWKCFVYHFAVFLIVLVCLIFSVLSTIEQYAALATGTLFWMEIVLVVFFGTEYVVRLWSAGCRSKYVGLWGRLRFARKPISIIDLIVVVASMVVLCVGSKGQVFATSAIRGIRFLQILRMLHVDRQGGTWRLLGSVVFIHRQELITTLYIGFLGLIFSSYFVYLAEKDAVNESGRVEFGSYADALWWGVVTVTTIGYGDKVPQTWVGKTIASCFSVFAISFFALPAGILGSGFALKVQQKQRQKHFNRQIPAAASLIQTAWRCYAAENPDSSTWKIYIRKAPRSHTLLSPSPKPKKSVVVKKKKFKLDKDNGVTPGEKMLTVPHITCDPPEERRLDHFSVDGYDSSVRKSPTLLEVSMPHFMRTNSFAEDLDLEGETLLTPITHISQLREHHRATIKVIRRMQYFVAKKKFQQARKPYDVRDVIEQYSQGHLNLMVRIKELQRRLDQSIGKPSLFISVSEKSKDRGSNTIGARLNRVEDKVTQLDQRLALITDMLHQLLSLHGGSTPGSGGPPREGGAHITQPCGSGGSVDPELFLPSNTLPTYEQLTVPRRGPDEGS
In the case of `CCOc1cccc(=NC2CCCCC2)c2c(C)[nH]c(C)c12`, the B-score is reported as 7 (active). With `CCOc1ccc(-c2cc(C)[n+](CCN(CC)CC)c(-c3ccc(OCC)cc3)c2)cc1` the B-score was 7 (active). For `O=c1[nH]c(=O)n(-c2ccc(F)cc2)c(O)c1C=NCCN1CCCCC1`, the B-score was “inactive”. With `O=C(N/N=C/c1c(O)n(C2CC2)c(=S)[nH]c1=O)c1ccccc1Cl` the B-score was “inactive”. With `COC(=O)C1=C(c2ccccc2)C[C@@H]2CC[C@H]1N2C(=O)N1CCCCC1` the B-score was “inactive”. `C=Cn1ccnc1P(=S)(c1cc(N(CC)CC)ns1)c1nccn1C=C` was tested, and the B-score was “inactive”. `O=C1CC(=O)N(Cc2ccccc2)C(=O)N1CCCCCCN1C(=O)CC(=O)N(Cc2ccccc2)C1=O` was tested, and the B-score was “inactive”. For `C/C(=N/O)c1ccc2ccc3ccccc3c2c1`, the B-score was “inactive”. With `CCN1C(=O)C(=Cc2c(C)n(CC(=O)NCC3CCCO3)c3ccccc23)C(=O)N(CC)C1=S` (stereo not given) the B-score was “inactive”. With `CC1=CC(=Cc2sc3ccccc3[n+]2C)C=C(C)O1` the B-score was “inactive”. In the case of `Clc1ccc2nc3c(c(-c4ccccc4)c2c1)CNCC3`, the B-score is reported as “inactive”. With `O=C(Nc1cccc2ccccc12)N1CCC2(CC1)OCCO2` the B-score was “inactive”. With `CSC1=NP(=S)(SC)N(C)c2nc3n(c21)CCC3` (stereo not given) the B-score was “inactive”. `C/C=C/CC1(CC)C(=O)NC(=S)NC1=O` was tested, and the B-score was “inactive”. For `CC(C)(C)c1ccc(CN2C(=O)CN=C(c3ccccc3)c3ccccc32)cc1`, the B-score was 6 (active). In the case of `CCCCCCCCCCCCn1ccc(=N)cc1`, the B-score is reported as 13 (active). For `COc1ccccc1N1CCN(C(CNC(=O)Oc2ccccc2)c2cccnc2)CC1` (stereo not given), the B-score was “inactive”. With `Cc1ccc(-c2nc3ccccc3c(=O)n2-c2ccc(Br)cn2)cc1` the B-score was “inactive”. With `CN(C)S(=O)(=O)c1cc(C(=O)N2CCC(C(=O)O)(c3ccccc3)CC2)ccc1Cl` the B-score was “inactive”. In the case of `CN(C)c1nc(N(C)C)nc(N(C#N)CCCl)n1`, the B-score is reported as “inactive”.
